Screening data as filed in PubChem.
TMEM16A act – mouse TMEM16A channel activation, primary screen; B-score at 10 µM; HEK293 TMEM16A/YFP-H148Q/I152L, iodide quench fluorescence; active compounds read low; 0.3% of 340,000 active;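 active = fluorescence-ratio B-score plate-corrected deviation score at least 3 library SD below zero, with starting fluorescence score within 5 deviations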;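 also: channel opened by trigger with iodide after compound preincubation; score built on the fluorescence ratio of max minus min over baseline; more negative score means more quench and so TMEM16A activation or potentiation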
Target sequence (Q8BHY3 whole entry, looked up): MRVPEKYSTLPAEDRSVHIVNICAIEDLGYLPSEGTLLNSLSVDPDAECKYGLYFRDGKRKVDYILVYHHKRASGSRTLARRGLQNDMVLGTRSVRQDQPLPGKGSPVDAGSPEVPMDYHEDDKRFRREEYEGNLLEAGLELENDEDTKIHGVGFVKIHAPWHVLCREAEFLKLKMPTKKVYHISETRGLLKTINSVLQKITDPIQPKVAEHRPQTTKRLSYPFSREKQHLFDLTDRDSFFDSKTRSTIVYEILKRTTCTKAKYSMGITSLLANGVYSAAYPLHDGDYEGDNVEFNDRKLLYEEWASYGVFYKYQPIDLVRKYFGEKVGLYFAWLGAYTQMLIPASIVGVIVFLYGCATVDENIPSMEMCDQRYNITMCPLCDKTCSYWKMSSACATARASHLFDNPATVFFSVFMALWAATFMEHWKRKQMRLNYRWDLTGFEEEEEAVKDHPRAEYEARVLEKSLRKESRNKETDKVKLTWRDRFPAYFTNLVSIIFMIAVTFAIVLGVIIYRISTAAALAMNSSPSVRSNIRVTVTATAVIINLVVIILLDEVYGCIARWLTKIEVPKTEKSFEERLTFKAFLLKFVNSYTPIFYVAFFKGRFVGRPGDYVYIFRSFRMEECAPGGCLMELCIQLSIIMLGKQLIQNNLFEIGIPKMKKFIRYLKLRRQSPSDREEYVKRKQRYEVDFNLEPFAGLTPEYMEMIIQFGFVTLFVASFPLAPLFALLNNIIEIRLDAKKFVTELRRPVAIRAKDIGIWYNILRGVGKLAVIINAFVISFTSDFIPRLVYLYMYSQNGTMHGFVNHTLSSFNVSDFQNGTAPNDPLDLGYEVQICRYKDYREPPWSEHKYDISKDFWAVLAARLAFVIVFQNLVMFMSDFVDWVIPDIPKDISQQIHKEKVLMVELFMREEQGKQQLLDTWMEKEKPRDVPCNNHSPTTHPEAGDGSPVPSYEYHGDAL
Kir21 block – Kir2.1 (mouse) channel inhibition. P35561. HEK293-Kir2.1, FluxOR thallium flux fluorescence; active compounds read low. B-score at 10 µM. 0.85% of 310,000 active. AID 1672;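 active = fluorescence ratio B-score at or below minus 3 SD of library scores, with starting-brightness B-score within 2 SD, cut at about -4.2 in these data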;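 also: channel flux triggered by added potassium and thallium sulfate stimulus; B-score of peak minus minimum fluorescence over baseline after thallium stimulus; more negative B-score means stronger Kir2.1 block with less thallium influx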
ANO1 block – blocks the mouse calcium-activated chloride channel TMEM16A. Q8BHY3. HEK293 TMEM16A/YFP iodide influx fluorescence, ionomycin. normalized B-score (activity score, 25-100; higher = stronger inhibition) at 10 µM. 1.2% of 310,000 active;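 active = ratio plate-corrected score three or more library SD toward inhibition, starting fluorescence score within five deviations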;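 also: score derived from kinetic fluorescence span divided by baseline fluorescence per well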
CHT block – human CHT choline transport inhibition | Q9GZV3 | CHT-expressing cells, membrane potential dye, choline response; active compounds read low | AID 488975 | B-score at 10 µM | 0.86% of 310,000 active;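 active = B-score over 3 SD under the library average, and starting fluorescence ratio not unusually high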;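 also: choline stimulus applied at its EC90 after an EC20 pre-addition; B-score computed on integrated fluorescence ratio after choline addition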
CHT PAM – allosteric activators of human choline transporter CHT; Q9GZV3; B-score at 10 µM; AID 488977; 0.49% of 310,000 active; CHT-expressing cells, membrane potential dye, choline EC20; active compounds read high; LV-AA mutant CHT in HEK293 cells;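 active = initial fluorescence not abnormally high and integrated response B-score, plate-corrected, over 3 SD above library mean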
GPR7 antag – blocks human GPR7 receptor signaling | P48145 | inhibition, % at 4.4 µM | 1.1% of 290,000 active | GPR7-expressing cells, fluorescence antagonist assay; in the data active = inhibition above about 16%, passing the limit was not always enough;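 also: cells stimulated with the agonist NPW; 0% = agonist with vehicle and 100% = vehicle without agonist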
CHT act confirm – confirmation of human choline transporter (CHT) activators; shares compounds with CHT PAM; CHT-expressing cells, membrane potential dye fluorescence (FDSS); % of choline EC20–EC90 response window; HEK293 expressing CHT LV-AA mutant; choline added at its EC20; activation, % at 10 µM; 91% of 2,500 active; AID 504833;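 active = primary screen active, with duplicate mean activation above negative control mean plus 3 SD, cut at about 11% in these data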
HEK293 MP dye – counter-screen for CHT activators: effect in parental HEK293 cells. shares compounds with CHT PAM. membrane potential dye fluorescence (FDSS); measured after EC20 choline addition. AID 623908. 62% of 2,500 active. ratio readout change at 10 µM, hits read low;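 active = duplicate-averaged ratio beyond 3 SD from buffer wells, up or down, though filed actives are nearly all decreases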
Active calls of the source: *; i = inactive; / = not tested or not shown. Compounds with a hit are over-represented: about 3.7% of the library has one in this group of screens.

SMILES | TMEM16A act | Kir21 block | ANO1 block | CHT block | CHT PAM | GPR7 antag | CHT act confirm | HEK293 MP dye
Nc1nonc1C(=O)NCCNCc1cc(Br)ccc1OCc1ccccc1F | i | -0.51 | 100* | i | i | 76.8* | 21.6* | i
O=C1NC(CCO)C(=O)NC1CCO (stereo unspecified) | i | / | / | / | / | / | / | /
CN1C(=O)C2C3c4ccccc4C(c4ccccc43)[C@@H]2C1=O (stereo partly specified) | i | -0.18 | i | i | i | -0.1 | / | /
COc1ccc(-c2cc(C(=O)O)c3c(C)nn(-c4ccccn4)c3n2)cc1 | / | -1.95 | i | i | i | -7.3 | / | /
O=c1[nH]c2ccccc2nc1NCCN1CCOCC1 | i | -0.08 | i | i | i | -10.3 | / | /
C[C@H](NC(=O)C(c1ccccc1)c1ccccc1)c1ccccc1 | / | -0.45 | i | i | 7.93* | 20.2 | 6.3 | i
COc1ccccc1N1CCN(C2=Nc3cccc4cccc2c34)CC1 | i | -0.09 | i | i | i | -4.2 | 39.1* | -58.4*
COc1ccccc1CN1CCC(CNS(=O)(=O)c2cc(-c3onc(C)c3C)ccc2OC)CC1 | i | -1.91 | i | i | i | 22.3 | 39.5* | -47.7*
CN(Cc1ccccc1)C(=O)c1[nH]cnc1C(=O)N[C@@H](CCCCNC(=O)OC(C)(C)C)C(=O)OC(C)(C)C | i | -0.13 | i | i | 10.8* | 3.4 | 20.0* | i
Cc1onc(C(=O)NCc2ccccn2)c1[N+](=O)[O-] | i | 2.51 | i | i | i | -8.6 | / | /
Cc1cccn2cc(-c3cc4ccccc4oc3=O)nc12 | i | 1.22 | i | i | i | -6.3 | / | /
CC(C)(C)C(=O)Nc1cc(S(=O)(=O)N2CCCCC2)ccc1N1CCCCC1 | i | -0.76 | i | i | i | -14.9 | / | /
O=C(CSC1=NCCN1)Nc1cccc([N+](=O)[O-])c1 | i | 1.12 | i | i | 6.68* | -14.9 | 50.6* | -45.4*
ClC1(CNc2ccccc2)CCN(Cc2ccccc2)CC1 | i | -1.56 | i | i | i | / | / | /
Cc1c(C)c2ccc(OC(C)C(=O)NCCCN3CCOCC3)c(C)c2oc1=O (stereo unspecified) | i | 0.77 | i | i | i | -3.3 | / | /
CN1CCN(C(=O)c2cc(=O)c3cc(Cl)cc(Cl)c3o2)CC1 | i | 0.75 | i | i | i | 2.5 | 42.9* | -42.4*
Cc1ccccc1CSCCNC(=O)CSCc1ccc([N+](=O)[O-])cc1 | i | -0.87 | i | i | i | 9.5 | / | /
CCS(=O)(=O)Nc1cccc(C2=NN(S(=O)(=O)c3ccc(C)cc3)C(c3cccs3)C2)c1 (stereo unspecified) | i | 1.04 | i | i | i | 5.8 | / | /
Cn1c(=O)c2c(nc(N3CCc4ccccc4C3)n2Cc2ccc(Br)cc2)n(C)c1=O | i | 0.22 | i | i | i | -14.2 | 27.5* | -26*
COc1ccc(/C=C2\Oc3cc(OCC(N)=O)ccc3C2=O)cc1OC | i | 1.06 | i | i | 6.24* | -6.9 | 46.0* | -37.3*
Cc1nnc(Sc2cc(C(=O)NCCCN(C)Cc3ccccc3)c3ccccc3n2)s1 | i | 0.03 | i | i | 6.48* | -2.2 | 24.2* | -28.7*
CC(C)(C)OC(=O)NCc1ccc(CNC(=O)c2nc[nH]c2C(=O)N2CCN(C(=O)OC(C)(C)C)CC2)cc1 | i | / | / | / | / | / | / | /
COc1ccc(C(=O)CCc2ccccc2)c(O)c1 | i | 2.04 | i | i | i | / | / | /
CC1CC(C)CN(S(=O)(=O)c2ccc(C(=O)N(c3ccccn3)C3CCCCC3)cc2)C1 (stereo unspecified) | i | 1.56 | i | i | i | 6.3 | 20.9* | i
Cc1cc(NC(=O)CSc2ccc3nnc(-c4cccs4)n3n2)no1 | i | -0.9 | i | i | 9.9* | -10.1 | 21.9* | -32.8*
SMILES | TMEM16A act | Kir21 block | ANO1 block | CHT block | CHT PAM | GPR7 antag | CHT act confirm | HEK293 MP dye
O=C(CSc1nnc(C2CC2)n1-c1ccccc1)NC1CCS(=O)(=O)C1 (stereo unspecified) | i | / | / | / | / | / | / | /
Cn1cccc/c1=N\c1cccc[n+]1C | i | 0.41 | i | i | i | -8.6 | 67.3* | -55.7*
COc1ccccc1NC(=O)c1ccc(NC(=O)CSc2ncn[nH]2)cc1 | i | 0.08 | i | i | i | -7.7 | / | /
COc1cccc(-c2cn(C[C@H]3CC[C@@H]([C@@H]4CC[C@H](Cn5cc(-c6cccc(OC)c6)nn5)O4)O3)nn2)c1 | i | -2.04 | i | i | 6.97* | 12.4 | 15.1* | i
Cc1cccn2c(=O)c3cc(C(=O)NC4CCCC4)c(=N)n(CCc4ccccc4)c3nc12 | i | 0.78 | i | i | i | -7.7 | 9.7 | -28.5*
O=C(Nc1cccc(S(=O)(=O)N2CCCC2)c1)c1ccco1 | i | / | / | / | / | / | / | /
Clc1ccc(SCc2cn3ccccc3n2)cc1 | i | -1.28 | i | i | i | -1.3 | / | /
COc1ccccc1CNC(=O)C1(NC(=O)Nc2ccc(C)cc2)CCCCC1 | i | 0.12 | i | i | i | -4.5 | / | /
CC(C)N(Cc1ccccc1)C(=O)C1CCCN(c2ncnc3c2nc2n3CCCCC2)C1 (stereo unspecified) | i | 0.34 | i | i | i | -11.7 | / | /
CCN1CCN(c2nc(-c3ccccn3)nc3ccccc23)CC1 | i | 0.02 | i | i | i | -4.0 | 57.4* | -91.7*
COc1cccc(/C=N/n2cncn2)c1OCC#N | i | -2.79 | i | i | 6.37* | 0.6 | 2.9 | i
CCCC(c1nnnn1C1CCCCC1)N1CCN(c2ncccn2)CC1 (stereo unspecified) | i | -0.09 | i | i | i | -1.5 | / | /
O=C(Nc1ccc(-n2cnnn2)cc1)C1CCCCC1 | i | 0.36 | i | i | 9.11* | -2.3 | 34.5* | -32.9*
CCC(C)NC(=O)CCC(=O)Nc1ccc2nc(N3CCOCC3)cc(C)c2c1 (stereo unspecified) | i | 0.04 | i | i | 7.94* | -4.2 | 59.2* | -59.1*
CN1CCN(c2nc3ccccn3c(=O)c2C=C(C#N)C#N)CC1 | i | 0.01 | i | i | i | -6.3 | 50.4* | -49.3*
COc1cc(C(=O)Nc2sc3c(c2C(=O)NCc2ccco2)CCCC3)cc(OC)c1OC | i | 0.66 | i | i | 7.62* | -7.8 | 7.8 | i
